Screening data as filed in PubChem BioAssay.
IkB signaling: inhibitors of IkB signaling in ABC-DLBCL cells; actives 0.04% (n = 110,000); ABC-DLBCL IkBa-CBG/CBR dual luciferase ratio, 4 h; response scale: scaled: untreated 0%, proteasome inhibitor 100%; AID 445; Potency, µM (highest dose often 57.1 µM), for the others: top-dose IkBa stabilization activation; active = well fitted curve in the direction sought with a large enough effect in the signal ratio, not every such curve was filed as active; inconclusive = small, poorly fitted or top-dose-only effect, or a change in a side signal; the % refers to the signal ratio;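 also: the direction sought is a rising ratio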
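Luminescence ratio of IκBα-fused green versus native red beetle luciferase in OCI-Ly3 cells, 4 h post-doxycycline with compound; red signal alone, scaled from basal (0%) to zero light (-100%), flagged nonspecific or cytotoxic effects.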
ERK AVP block: inhibitors of vasopressin-stimulated ERK signaling pathway | HEK293-V1b, vasopressin-stimulated pERK AlphaScreen | Potency, µM (top dose mostly 57.5 µM), for inactives: at the top dose activity, negative = inhibition, actives largely listed as inhibitors | actives 0.99% (n = 72,000) | AID 995; also: % is scaled to controls: 0 for no effect and ±100 for the full control effect; nearly all actives have a fitted effect of over 55% in size
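Phosphorylated ERK1/2 detected via AlphaScreen bead proximity in lysates of V1b-expressing HEK293 cells given 25 nM vasopressin for 5 min after 30 min compound exposure (37 °C). AC50 from Hill equation; basal DMSO 0%, vasopressin 100%.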
TSHR ag: activates the human thyroid stimulating hormone receptor. Potency, µM (titrated, usually from 57.1 µM), for inactives: at the top dose activation, actives largely listed as activators. HEK293-CNG-TSHR cells (CNG channel as cAMP sensor), membrane potential dye, cAMP. AID 926. actives 0.48% (n = 73,000). P16473; active = well fitted activation curve with a large enough effect in the main read-out, with a control signal flat, not every such curve was filed as active; inconclusive = small, poorly fitted or top-dose-only effect, or a change in a side signal; inactive = no such curve, though single readings can be large or run the other way; % of control where 0% means no effect;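 also: the control signal comes from parental cells without the receptor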
Target sequence (P16473 whole entry, looked up): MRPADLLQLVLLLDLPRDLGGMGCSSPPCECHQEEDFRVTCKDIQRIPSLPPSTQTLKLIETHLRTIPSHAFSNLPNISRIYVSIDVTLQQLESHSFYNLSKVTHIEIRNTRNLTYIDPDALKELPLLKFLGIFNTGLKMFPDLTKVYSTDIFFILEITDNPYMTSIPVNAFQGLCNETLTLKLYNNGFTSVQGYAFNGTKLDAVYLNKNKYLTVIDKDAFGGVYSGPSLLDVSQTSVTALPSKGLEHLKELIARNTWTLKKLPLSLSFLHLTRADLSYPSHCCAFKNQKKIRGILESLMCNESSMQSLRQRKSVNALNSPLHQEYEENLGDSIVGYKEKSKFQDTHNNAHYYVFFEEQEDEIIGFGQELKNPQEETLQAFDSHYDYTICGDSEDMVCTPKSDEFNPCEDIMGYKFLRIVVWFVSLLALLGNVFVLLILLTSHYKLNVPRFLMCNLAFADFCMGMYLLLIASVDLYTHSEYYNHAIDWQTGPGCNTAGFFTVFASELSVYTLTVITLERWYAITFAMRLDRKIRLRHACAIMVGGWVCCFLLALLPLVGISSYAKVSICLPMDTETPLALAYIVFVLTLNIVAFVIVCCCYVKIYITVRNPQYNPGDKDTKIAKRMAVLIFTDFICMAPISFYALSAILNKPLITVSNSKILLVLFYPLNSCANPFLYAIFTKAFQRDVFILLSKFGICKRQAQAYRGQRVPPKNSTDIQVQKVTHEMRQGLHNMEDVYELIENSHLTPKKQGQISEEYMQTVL
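HEK 293 cells stably expressing TSHR and a modified CNG channel, with CNG-only parental cells as counterscreen, were preloaded 60 min at room temperature with membrane potential dye containing 100 uM RO 20-1724. Compound exposure was 30 min, and depolarization was read as fluorescence at 590 nm.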
HEK293 cAMP cs: raises cAMP in parental HEK293 cells, TSHR agonist counter-screen; parental HEK293 CNG cAMP sensor, membrane potential fluorescence; Potency, µM (series often up to 57.1 µM), for the others: at the top dose activation, usual class: activators; actives 2.5% (n = 73,000); AID 938; also: % of control where 0% means no effect; nearly all actives have a fitted effect of over 55% in size
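Counterscreen for endogenous-receptor signalling: CNG-channel HEK 293 cells report cAMP rise by membrane depolarization. After 60 min dye equilibration with 100 uM RO 20-1724, compounds incubated 30 min before bottom-read fluorescence at 590 nm.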
CRE-bla Fsk: alters forskolin-stimulated CRE reporter signaling in CHO cells; CHO CRE-bla reporter (cAMP response element driving beta-lactamase), forskolin EC10, beta-lactamase ratio; Potency, µM (top dose mostly 38.2 µM), for the others: at the top dose activity change, negative = inhibition, hits mostly activators; actives 2.5% (n = 71,000); active = well fitted activation curve with a large enough effect in the signal ratio, with a control signal flat, not every such curve was filed as active; inconclusive = small, poorly fitted or top-dose-only effect, or effect the other way, or a change in a side signal; the % refers to the signal ratio; also: % of control where 0% means no effect
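Beta-lactamase reporter under a cAMP responsive element in CHO cells; compounds tested in titration series against EC10 NKH 477, 3 h at 37 °C. Read-out: CCF4 FRET ratio 460nm/530nm (excitation 405nm) giving %Activity, fitted to AC50.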
An asterisk follows results filed as active; ? = inconclusive; · = not tested or not shown; [ ] = dose if it differs, or a comment. The list is not random: actives were taken first. Their share in the collection is about 3.6%. Unless noted, calls follow the shape of the dose curve; as a rule, active = well fitted curve in the direction sought with a large enough effect; inconclusive = small, poorly fitted or top-dose-only effect, or another doubt; inactive = no such curve, though single readings can be large; an effect the other way counts as inactive or inconclusive. Potency is read from the fitted curve at half-maximal effect.

SMILES	IkB signaling	ERK AVP block	TSHR ag	HEK293 cAMP cs	CRE-bla Fsk
O=c1c(-c2ccc(F)cc2)nc2cnc(N3CCOCC3)nc2n1C1CC1	0%[11.4 µM]	-17%	9%	9%	5µM*
O=C(c1noc2c1CCc1ccccc1-2)N1CCCc2ccccc21	?	17%	?	25µM*	-11%
CC1Cc2nc(SCC(=O)NCc3ccco3)n(Cc3ccccc3)c(=O)c2S1 (stereo unspecified)	2%	·	?	?	10µM*
Cc1cc(=O)oc2cc(OC(C)C(=O)N3CCCc4ccccc43)ccc12 (stereo unspecified)	-5%	-25%	?	25µM*	5%
COc1ccc(-c2nc3c(C#N)c[nH]n3c2NC2CCCC2)c(OC)c1	2%	·	·	·	·
CN(CCc1ccccn1)c1ccc2c(c1)Cc1ccccc1-2	-1%[11.4 µM]	-5%[11.5 µM]	-1%[11.4 µM]	-1%[11.4 µM]	-4%[7.6 µM]
COC(=O)[C@@]1(Cc2ccc(OC)cc2)[C@@H]2C(=CC(=O)[C@H]2CC(=O)C(=O)N(C)C)CN1C(=O)c1ccccc1	·	37%	7%	4%	?
O=c1c2ccccc2nc(SCc2nnc(-c3ccccc3Br)o2)n1-c1ccccc1	1%	2%	?	?	2.5µM*
CCSc1nnc(C)n1-c1ccc(C(=O)O)cc1	1%	-13%	-10%	-2%	-6%
O=C(CSc1nnc(Cn2nnc3ccccc32)o1)N(Cc1ccc(F)cc1)c1ccccc1	?	-12%	?	16µM*	3%
COc1ccc(CCNC(=O)C2(c3cccs3)CCOCC2)cc1OC	3%	·	·	·	·
CCCNc1nc2c(c(=O)[nH]c(=O)n2C)n1CCC(C)C	-1%	-29%	4%	27%	10µM*
CCC(C(=O)Nc1c(C)cc(C)cc1C)n1c(=O)c(-c2ccccc2NC(C)=O)nc2ccccc21 (stereo unspecified)	0%	·	·	·	·
CCOCCCNC(=O)c1cc2c(-c3ccc(Cl)cc3)nn(C)c2s1	4%	-9%	9%	17%	2µM*
COCCn1c(C(=O)N2CCCC2)cc2c1C[C@H]1CN(C(=O)c3ccccc3)[C@@](Cc3ccc(F)cc3)(C(=O)OC)[C@@H]21	·	-8%	?	13µM*	-15%
CN(Cc1ccco1)c1ncncc1-c1cccc(NS(C)(=O)=O)c1	2%[11.4 µM]	-2%	?	?	-4%
O=S(=O)(c1ccc(F)c2ccccc12)N1CCCCC1	0%	25%	?	32µM*	-8%
Cc1cc(-n2c(=O)c(C#N)cc3c(=O)n4cccc(C)c4nc32)no1	3%	-17%	·	-7%	3.2µM*
O=C(CSCc1cccc(F)c1)N1CCN(c2ccccc2)CC1	?	-1%	?	32µM*	-12%
CCOc1ccc(-c2cc3nc(C4CCN(C(=O)OC(C)(C)C)CC4)c(C(=O)Nc4c(C)cccc4C)cn3n2)cc1	3%	·	·	·	·
CCCCn1c(NCCC)nc2c1c(=O)[nH]c(=O)n2C	0%	?	-7%	-3%	2.5µM*
CN(C)C(=O)CSc1cccc2cccnc12	?	-22%	27%	-4%	-18%
COc1ccccc1Nc1nc(N)nc(CSc2nccc(C)n2)n1	-2%	2%	-1%	-1%	?
COCCn1c(SCc2ccc(C(=O)OC)o2)nc2cc(Cl)ccc2c1=O	?	-2%	?	20µM*	5µM*
O=C(NCC(c1cccnc1)N1CCOCC1)c1ccc2c(c1)OCO2 (stereo unspecified)	1%	35%	7%	14%	-7%
SMILES	IkB signaling	ERK AVP block	TSHR ag	HEK293 cAMP cs	CRE-bla Fsk
Cc1nc(SCC(=O)NCc2ccco2)c2c(C)c(C)sc2n1	?	-26%	27%	13%	3.2µM*
COc1ccc(Nc2c(-c3ccc(C)o3)nc3ccc(Cl)cn23)cc1	0%	·	·	·	·
COC(=O)c1ccc(-n2nnnc2SCc2ccccc2OC)cc1	1%	72%	?	16µM*	?
Cc1cc(C(=O)CSc2nc(N)cc(N)n2)c(C)n1CCc1ccc(F)cc1	?	13µM*	?	?	0%
COCCNS(=O)(=O)c1cc(-c2nn(C)c(=O)c3ccccc23)ccc1C	0%	-31%	2%	13%	13µM*
Cc1ccc2c(c1)C(c1ccccc1)N(C(=O)Cc1ccc(F)cc1)CC(=O)N2 (stereo unspecified)	-2%	·	·	·	·
O=C(CSc1nc(-c2ccccc2)nc2c1CCCC2)c1ccc(Cl)cc1	-1%	·	·	·	·
CCN(CC)C(=O)c1sc2c(c1C)c(=O)n(-c1ccc(OC)cc1OC)c(=O)n2Cc1cc(C)ccc1C	-1%	·	·	·	·
COc1cc(C2=NOC(C(=O)N3CCCCCC3)C2)cc(OC)c1OC (stereo unspecified)	1%	14%	11%	3%	?
CCOc1ccccc1NC(=O)CSc1nc2c(c(=O)n1C)SC(C)C2 (stereo unspecified)	0%	·	?	32µM*	5%
NC(=O)c1cc2ccc(O)cc2oc1=NCc1ccccc1	?	30%	-4%	4%	?
CCOC(=O)C1CCN(c2ncnc3c2c(-c2ccccc2)cn3-c2ccc(C)c(Cl)c2)CC1	1%	·	·	·	·
CCOc1cc2[nH]c(=S)n(CCCOC)c(=O)c2cc1OCC	0%	-13%	-2%	1%	13µM*
CCCSc1nc2c(cnn2-c2ccccc2)c(=O)[nH]1	-1%	·	?	?	-1%
O=c1c2cccc3c2c(nn1CN1CCOCC1)-c1ccccc1-3	1%	-11%	17%	15%	13µM*
Cc1cnc(CNc2ncnc3ccc(-c4ccccc4Cl)cc23)cn1	6%[11.4 µM]	20µM*	?	?	?
O=C(Nc1ccc(N2CCN(C(=O)c3ccco3)CC2)c(Cl)c1)c1c(F)c(F)c(F)c(F)c1F	?	-21%	24%	4%	-6%
Cc1nc(Nc2nc(-c3ccccc3)cc(=O)[nH]2)nc2ccccc12	?	?	4%	27%	?
Clc1ccc(C2=Nn3c(nnc3-c3n[nH]c4c3CCC4)SC2)cc1	0%	-7%	?	25µM*	2.5µM*
C/C=C/Cn1c(N(C)Cc2ccccc2)nc2c1c(=O)[nH]c(=O)n2C	-1%	·	10%	5%	10µM*
CC1(C)Cc2ccccc2-c2nnc(SCC(=O)Nc3nc4ccccc4s3)n21	3%	53%	?	5µM*	4µM*
O=C(NCc1ccc2c(c1)OCO2)c1nn(-c2ccccc2)c(=O)c2ccccc12	-1%	6%	?	25µM*	?
CCN1CCC[C@@H]1CNC(=O)c1c(OC)ccc(I)c1O	-10%	·	-3%	9%	-5%
Cc1ccc(C(=O)NC2CCCCCC2)o1	4%	1%	-12%	6%	-7%
Cc1cccc(N2CCN(c3nnnn3-c3ccccc3)CC2C)c1 (stereo unspecified)	?	-14%	?	25µM*	13%
